# Screens from PubChem.
# NALP1 yeast inh – NALP1 inflammasome inhibitors in reconstituted yeast, colorimetric, S. cerevisiae, triplicate retest. S. cerevisiae NALP1/ASC/caspase-1 growth, X-gal OD620, 72 h. inhibition, % at 10 µM. 0.61% of 280,000 active; in the data active = inhibition mostly above about 24%, no sharp cut-off; inactive = mostly below about 32%
# TIM10 inh – growth inhibitors of isogenic TIM10 control yeast, primary screen, counter-screen for tim10-1 yeast inhibitor project, luminescence, uHTS | S. cerevisiae TIM10 strain growth, BacTiter-Glo luminescence, 24 h | inhibition, % at 10 µM | 1.4% of 330,000 active;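 active = inhibition of 40% or more at the single tested concentration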;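 note: wild-type TIM10 isogenic control strain grown at permissive 25 °C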
# NALP3 yeast inh – NALP3 inflammasome inhibitors in reconstituted yeast, primary screen, luminescence, uHTS | Yeast reconstituted NLRP3/ASC/caspase-1, beta-gal luminescence, 24 h | inhibition, % at 10 µM | 0.39% of 330,000 active;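 active = inhibition of 50% or more; inactive = inhibition below 50%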;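 note: plate controls were induced DMSO wells for no effect and uninduced yeast grown without galactose for full effect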
# tim23-1 inh – growth inhibitors of tim23-1 mutant yeast, primary screen, luminescence, uHTS. 1.3% of 330,000 active. S. cerevisiae tim23-1 growth, BacTiter-Glo luminescence, 24 h. inhibition, % at 20 µM. AID 463212, 2010;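 active = growth inhibition of the mutant yeast at or above 50%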;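 note: temperature-sensitive mutant grown at 25 °C; plate controls were DMSO-treated mutant yeast for no effect and medium wells lacking yeast for full effect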
# tim10-1 inh – growth inhibitors of tim10-1 mutant yeast, primary screen, luminescence, uHTS; S. cerevisiae tim10-1 ts strain growth, BacTiter-Glo, 24 h; inhibition, % at 20 µM; 2.2% of 330,000 active; AID 463190, 2010;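 active = inhibition of at least 40%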;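 note: mutant grown at 25 °C; 0% = DMSO wells with yeast and 100% = wells holding no yeast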
# V-ATPase pHluor – regulators of yeast V-ATPase proton pumping, primary screen, pHLuorin cytosolic pH fluorescence. S. cerevisiae. response, % at 10 µM. 0.37% of 350,000 active. AID 504577, 2011; in the data active = response mostly above about 7.3%, no sharp cut-off; inactive = mostly below about 5.4%; note: actives read high
# tim10-1 confirm – growth inhibitors of tim10-1 mutant yeast, confirmation, single concentration, luminescence, S. cerevisiae | 56% of 7,400 active | inhibition, % at 20 µM | AID 463213, 2010 | shares compounds with tim10-1 inh | S. cerevisiae tim10-1 ts strain growth, BacTiter-Glo, 24 h;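 active = inhibition of yeast growth at or above a set limit in either of two repeat tests at 20 µM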;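 note: tim10-1 mutant grown at permissive 25 °C to find synthetic lethal compounds; 0% = DMSO yeast wells and 100% = medium wells without yeast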
# tim10 confirm – growth inhibitors of wild-type TIM10 yeast, confirmation, counter-screen for tim10-1 synthetic lethality project, single concentration, luminescence, S. cerevisiae | inhibition, % at 10 µM | AID 463215, 2010 | shares compounds with TIM10 inh | 63% of 4,600 active | S. cerevisiae tim10 strain growth, BacTiter-Glo luminescence, 24 h;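 active = inhibition of yeast growth at or above a set limit in either of two replicates at 10 µM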;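 note: this counterscreen used the strain with wild-type TIM10; 0% = yeast with DMSO and 100% = medium wells lacking yeast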
# tim23-1 confirm – tim23-1 mutant yeast growth inhibitors, confirmation, luminescence, single concentration | shares compounds with tim23-1 inh | S. cerevisiae tim23-1 growth, BacTiter-Glo luminescence, 24 h | inhibition, % at 20 µM | 83% of 4,400 active;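 active = inhibition above about 39% in either of two replicate wells at 20 µM, limit read from the data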;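 note: temperature-sensitive tim23-1 mutant grown at 25 °C; 0% = DMSO wells with yeast and 100% = medium wells without yeast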
# * hit, by the source's call; · = no result given. In the library only some 4.2% were active in any assay of this set; here they are far more common.
SMILES,NALP1 yeast inh,TIM10 inh,NALP3 yeast inh,tim23-1 inh,tim10-1 inh,V-ATPase pHluor,tim10-1 confirm,tim10 confirm,tim23-1 confirm
CN1CCN(C2=CC3=CC(=C(C#N)C#N)CCC3CC2)CC1 (centres undefined),15,·,·,·,·,35,·,·,·
Oc1ccc(C=Nc2ccc(N3CCOCC3)cc2)c(O)c1,10,-5,-5,16,13,1,·,·,·
CCOC(=O)C(=CNNc1cccc(Cl)c1)C(=O)OCC,12,27,10,55*,41*,·,53*,·,72*
CC1CCC(=C(C#N)C(=O)Nc2cccc(Cl)c2)CC1 (centres undefined),19,35,14,60*,45*,0,42*,·,51*
CSCCC(NC(=O)c1ccco1)C(=O)Nc1ccc(C)c(S(=O)(=O)N2CCOCC2)c1 (centres undefined),·,3,22,-5,-22,0,·,·,·
CSc1oc(-c2ccco2)nc1S(=O)(=O)c1ccccc1,-6,-8,-3,14,12,-2,·,·,·
O=C(N/N=C/c1cccc(Br)c1)c1ccc(Cn2cc(Br)cn2)o1,35,68*,5,76*,49*,-3,60*,81*,83*
CN(C)c1ccc(/C=C(/C(=O)c2ccc(Cl)cc2Cl)n2cncn2)cc1,·,51*,9,54*,53*,-3,41*,-26,56*
COc1ccc(/C=C/c2nc3ccccc3n2C)cc1,20,70*,22,66*,57*,4,49*,67*,47*
COc1cccc(Nc2ccc([N+](=O)[O-])c3nonc23)c1,0,30,17,70*,57*,1,22,·,78*
Cc1ccc2c(c1)c1ccc3c(c1n2C)C(=O)C=CC3=O,·,63*,37,73*,63*,-2,56*,94*,42*
Cc1nnnn1/C(=C\c1ccccc1)C(=O)OCC(=O)Nc1ccc(Cl)cc1F,·,96*,36,80*,44*,4,22,75*,40*
FC(F)(F)c1nnc2ccc(N3CCCCCC3)nn12,18,18,-17,50*,41*,-3,25,·,33
O=C(NCc1ccco1)c1ccc(COc2ccccc2[N+](=O)[O-])o1,4,4,30,28,22,7,·,·,·
COc1ccccc1OCCNc1ccc(S(=O)(=O)N2CCCC2)cn1,·,8,7,18,8,-2,·,·,·
O=C(Nc1ccc(N2CCCCC2)cc1)c1ccc([N+](=O)[O-])o1,2,45*,11,74*,59*,5,47*,38*,70*
CCOC(=O)C1CCN(C(=O)/C=C/c2ccccc2)CC1,-4,2,9,2,10,1,·,·,·
COc1cc(/C=N/NC(=S)NC2CC3CC2C2C=CCC32)ccc1O (centres undefined),20,-8,-14,75*,53*,-1,42*,·,62*
Cc1c(Cl)cccc1N=Cc1ccc([N+](=O)[O-])s1,-7,83*,13,65*,67*,20*,61*,65*,76*
O=C(NC(=S)NC1CCCC1)c1ccccc1Br,24,25,-38,17,17,0,·,·,·
Cc1nn(-c2ccccc2)c(Cl)c1/C=C(\C#N)C(=O)NC(C)C,48,53*,35,73*,56*,9,72*,56*,60*
COc1ccc(CCNC(=O)CSCc2ccc([N+](=O)[O-])cc2)cc1,25,16,14,29,24,-1,·,·,·
Cc1cc([N+](=O)[O-])ccc1NC(=O)CCC(=O)N1CCCCCC1,4,1,13,8,-1,-3,·,·,·
CCCn1c(=O)c(C(=O)NCc2ccccn2)c(O)c2ccccc21,-8,42*,44,60*,41*,-1,21,36*,57*
CCN1CCN(C(=O)C2COc3ccccc3O2)CC1 (centres undefined),9,18,9,16,20,8,·,·,·
SMILES,NALP1 yeast inh,TIM10 inh,NALP3 yeast inh,tim23-1 inh,tim10-1 inh,V-ATPase pHluor,tim10-1 confirm,tim10 confirm,tim23-1 confirm
CC(C)(C)C(=O)O/N=C(\N)Cc1ccc(-c2csnn2)cc1,13,47*,15,51*,75*,-2,82*,52*,30
O=C(Nc1ccc(N2CCOCC2)cc1N1CCOCC1)c1ncoc1-c1cccc(F)c1,-25,26,19,24,10,0,·,·,·
NNc1nc(-c2ccccc2)c2cc(Br)ccc2n1,6,56*,16,62*,44*,1,48*,30,28
COc1ccc(C)cc1NC(=O)NNC(=O)C1CCC(C(C)(C)C)CC1 (centres undefined),14,15,14,25,-20,3,·,·,·
C[C@@H](NCCCn1cnc2c(OCc3ccccc3)ncnc21)c1cccc2ccccc12,·,·,·,·,·,3,·,·,·
COc1ccc(CNS(=O)(=O)CCNC(=O)c2ccc(OC)cc2)cc1,·,0,12,-5,-18,-2,·,·,·
O=C(c1ccco1)N1CCN(c2ccc(N3CCCCC3)nn2)CC1,·,-15,5,-21,-8,3,·,·,·
N/C(CCS(=O)(=O)c1ccc(Cl)cc1)=N\OC(=O)c1ccccc1Cl,17,51*,20,42,62*,-3,71*,50*,·
Cc1ccc2oc(C(=O)N(Cc3ccc(N(C)C)cc3)CC3CCCO3)c(C)c2c1 (centres undefined),6,1,8,37,40,3,-11,·,·
CCCn1c(NC(=O)c2ccc([N+](=O)[O-])o2)nc2ccccc21,·,41*,26,51*,55*,-5,49*,61*,58*
Cc1sc(N)nc1-c1ccccc1,-12,-7,0,7,2,0,·,·,·
O=C(N/N=C1\CC2CC=CC12)c1ccc(Br)cc1 (centres undefined),19,0,5,13,22,8,·,·,·
CCc1noc(C)c1C(=O)N1CCC(CCC(=O)Nc2cccc(OC)c2)CC1,8,-3,4,-12,-24,1,·,·,·
